The record followed here is the antibiotic and cytotoxicity screens of Wong et al. (2023).

The whole screen tested about 39,000 compounds, of which about 500 (1.3%) were called active. The full list was thinned out, with actives kept by preference.

This experiment concerns S. aureus RN4220. Put plainly: growth inhibition call (relative growth <= 0.2). As to conditions: 50 µM.
Regarding `CC(C)NC(=O)N(C)C[C@@H]1Oc2ccc(NC(=O)C3CCCCC3)cc2CC(=O)N([C@H](C)CO)C[C@H]1C`, the growth inhibition call is “inactive”.
In the case of `C[C@@H]1CCCCO[C@@H](CN(C)Cc2ccc(C(=O)O)cc2)[C@@H](C)CN([C@H](C)CO)C(=O)c2cc(NC(=O)Nc3ccc(F)cc3)ccc2O1`, the growth inhibition call was “inactive”.
In the case of `COc1ccc(CN(C)C[C@@H]2Oc3ccc(NS(C)(=O)=O)cc3CC(=O)N([C@@H](C)CO)C[C@H]2C)cc1` it was “inactive”; in that of `Cc1ccccc1C(OCCN(C)C)c1ccccc1.O=C(O)CC(O)(CC(=O)O)C(=O)O` (stereo unspecified), “inactive”; in that of `CC(C)NC(=O)Nc1ccc2c(c1)C(=O)N([C@H](C)CO)C[C@@H](C)[C@@H](CN(C)Cc1ccc(Cl)c(Cl)c1)OCCCC[C@H](C)O2`, “inactive”.
In the case of `O=C(C[C@H]1CC[C@@H]2[C@H](COC[C@@H](O)CN2C(=O)Nc2ccc(Cl)c(Cl)c2)O1)NCc1ccc(Cl)c(Cl)c1` it was “inactive”; in that of `CO/N=C1\CN(c2nc3c(cc2F)c(=O)c(C(=O)O)cn3C2CC2)C[C@@H]1CN`, “active”; in that of `CO[C@@H](CN(C)C(=O)C1CCOCC1)[C@@H](C)CN(C(=O)Nc1ccc(C(F)(F)F)cc1)[C@@H](C)CO`, “inactive”.
For the molecule `C[C@H]1CN([C@@H](C)CO)C(=O)c2cc(C#Cc3ccccc3F)cnc2O[C@@H]1CN(C)C(=O)C1CCOCC1`, the growth inhibition call was “inactive”.
In the case of `Cc1cn2nc([C@@H]3CCCCN3C(=O)c3cc(Cl)ccc3NS(C)(=O)=O)cc2nc1N1CC[C@H](N)C1`, the growth inhibition call was “inactive”.
Take `COc1ccc(CN(C)C[C@@H]2Oc3ccc(NC(=O)Nc4ccc(C(F)(F)F)cc4)cc3CC(=O)N([C@H](C)CO)C[C@@H]2C)cc1`: the growth inhibition call is “inactive”.
To `COC(=O)[C@@H]1CC(=O)O[C@H](C)C/C=C/C=C/[C@H](O)[C@H](C)C[C@H](CC=O)[C@H](O[C@H]2O[C@H](C)[C@@H](O[C@H]3C[C@@](C)(O)[C@@H](OC(=O)CC(C)C)[C@H](C)O3)[C@H](N(C)C)[C@H]2O)[C@H]1OC` belongs “active”; to `Cc1ccc(CN2CCN(CCO)CC2)o1`, “inactive”; to `Cc1ccc(CNS(=O)(=O)N(C)C)cc1`, “inactive”.
`Cc1noc(C)c1NC(=O)N(C)C[C@@H]1OCCCC[C@@H](C)Oc2ccc(NC(=O)Cc3ccccc3)cc2C(=O)N([C@@H](C)CO)C[C@@H]1C`: the growth inhibition call was “inactive”.
For `C[C@H]1CN([C@@H](C)CO)C(=O)Cc2cc(NC(=O)Nc3cccc4ccccc34)ccc2O[C@@H]1CN(C)C(=O)Nc1ccc(F)cc1`, the growth inhibition call was “inactive”.
With `C[C@H](CO)N1C[C@H](C)[C@H](CN(C)S(C)(=O)=O)Oc2ccc(NC(=O)Cn3cnnn3)cc2C1=O`, the growth inhibition call is “inactive”.
Regarding `O=C(C[C@@H]1CC[C@H]2[C@@H](COC[C@H](O)CN2C(=O)Nc2cccc(Cl)c2)O1)NCCCN1CCOCC1`, the growth inhibition call is “active”.
In the case of `C[C@@H]1CN([C@H](C)CO)C(=O)c2cccc(NC(=O)Nc3cccc4ccccc34)c2O[C@@H]1CN(C)C(=O)Nc1cccc2ccccc12` it was “inactive”; in that of `Cc1ccc(S(=O)(=O)Nc2cccc3c2O[C@H](CN(C)S(=O)(=O)c2cn(C)cn2)[C@@H](C)CN([C@H](C)CO)C3=O)cc1`, “inactive”; in that of `Cc1ccc(S(=O)(=O)Nc2ccc3c(c2)CC(=O)N([C@@H](C)CO)C[C@@H](C)[C@@H](CN(C)C(=O)Nc2ccc(C(F)(F)F)cc2)O3)cc1`, “inactive”.
Turning to `COc1ccc(NC(=O)N(C)C[C@H]2Oc3c(NC(=O)Nc4cccc5ccccc45)cccc3C(=O)N([C@@H](C)CO)C[C@@H]2C)cc1`, the growth inhibition call is “inactive”.
Regarding `O=C(Nc1ccc(S(=O)(=O)OCC(F)(F)C(F)(F)C(F)(F)C(F)F)cc1)NC1(C(F)(F)F)Oc2ccccc2O1`, the growth inhibition call is “active”.
In the case of `COc1ccc(S(=O)(=O)Nc2ccc3c(c2)CC(=O)N([C@@H](C)CO)C[C@H](C)[C@H](CN(C)C(=O)Nc2c(C)noc2C)O3)cc1` it was “inactive”; in that of `COc1ccc(S(=O)(=O)N(C)C[C@H]2Oc3ccc(NS(=O)(=O)c4c(C)noc4C)cc3C(=O)N([C@@H](C)CO)C[C@@H]2C)cc1`, “inactive”.
As for `COc1ccccc1C#Cc1cnc2c(c1)C(=O)N([C@@H](C)CO)C[C@H](C)[C@@H](CN(C)S(=O)(=O)c1cn(C)cn1)O2`, the growth inhibition call was “inactive”.
To `Cc1noc(C)c1NC(=O)N(C)C[C@@H]1Oc2cc(Br)ccc2S(=O)(=O)N([C@@H](C)CO)C[C@H]1C` belongs “inactive”.
In the case of `Cc1cc(=O)c(C(=O)N[C@@H](C(=O)N[C@@H]2C(=O)N3C(C(=O)O)=C(CSc4nnnn4C)CS[C@H]23)c2ccc(O)cc2)c[nH]1` it was “active”; in that of `Cc1ccc(S(=O)(=O)N(C)C[C@H]2OCCCC[C@@H](C)Oc3ccc(NC(=O)c4ccccc4)cc3C(=O)N([C@@H](C)CO)C[C@@H]2C)cc1`, “inactive”; in that of `O=C1CCOC1`, “inactive”.
To `O=C(C[C@@H]1CC[C@@H]2[C@H](COC[C@@H](O)CN2C(=O)Nc2ccc(Cl)c(Cl)c2)O1)NCc1ccncc1` belongs “active”; to `C[C@H](CO)N1C[C@H](C)[C@@H](CN(C)C(=O)c2ccccc2)OCCCC[C@H](C)Oc2ccc(NC(=O)Nc3ccc4c(c3)OCO4)cc2C1=O`, “inactive”.
With `CC=CC1=C(C(=O)O)N2C(=O)C(NC(=O)C(N)c3ccc(O)cc3)C2SC1` (stereo unspecified), the growth inhibition call was “inactive”.
To `Cc1ccc2nc([C@H](N)C(C)C)[nH]c2c1` belongs “inactive”; to `O=C(C[C@H]1CC[C@@H]2[C@H](COC[C@H](O)CN2S(=O)(=O)c2ccc(Cl)cc2)O1)NCC1CCCCC1`, “active”.
Turning to `COc1cccc(NC(=O)N[C@@H]2C=C[C@H](CC(=O)N3CCOCC3)O[C@H]2CO)c1`, the growth inhibition call was “inactive”.
Regarding `O=C(Nc1ccc(C(F)(F)F)cc1)Nc1cccc(Cl)c1`, the growth inhibition call was “inactive”.
In the case of `O=C(C[C@@H]1CC[C@H]2[C@@H](COC[C@@H](O)CN2S(=O)(=O)c2ccc(Cl)cc2)O1)NCC1CCCCC1` it was “active”; in that of `CN1CCN(c2c(F)cc3c(=O)c(C(=O)O)cn(CCF)c3c2F)CC1`, “active”; in that of `CCCN(C)C[C@H]1OCCCC[C@@H](C)Oc2ccc(NC(=O)Nc3ccc(OC)cc3)cc2C(=O)N([C@H](C)CO)C[C@@H]1C`, “inactive”.
In the case of `C[C@@H]1CN([C@@H](C)CO)C(=O)Cc2cc(NC(=O)Nc3ccccc3)ccc2O[C@@H]1CN(C)Cc1ccc(C(F)(F)F)cc1` it was “inactive”.
